Experimental data published in PubChem BioAssay (EPA / NIEHS).
“And” between values parts separate entries of the source, which are not always exact repeats. Identical values can stand only once. Inconclusive results are not listed. Where a structure was tested more than once in an assay, its records may differ in their call. The source made the active and inactive calls. How the source made its calls, unless noted: active means hit-call score of the fitted dose curve at least 0.9, where 1 is the maximum; inactive means score below 0.9.

Columns and labels:
[1] = molecular target: Bile acid receptor (Homo sapiens) (UniProt Q96RI1); assay: ATG_FXR_TRANS: Attagene TRANS-FACTORIAL HepG2 Assay for Farnesoid X Receptor (FXR) (AID 2282979; active means hit-call score of the fitted dose curve at least 0.9, where 1 is the maximum;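 further: hits raise reporter mRNA above DMSO so AC50 marks FXR activation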); details: HepG2 Attagene TRANS FXR-GAL4 reporter transcription
Method in brief: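 After 24 h chemical treatment of transfected HepG2 cells, GAL4-UAS reporter transcripts driven by an exogenous FXR-GAL4 fusion were measured by RT-PCR and capillary electrophoresis. Increases over DMSO were fitted.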

[2] = molecular target: Oxysterols receptor LXR-alpha (Homo sapiens) (UniProt Q13133); assay: ATG_LXRa_TRANS: Attagene TRANS-FACTORIAL HepG2 Assay for human Liver X Receptor alpha (LXRa) (AID 2282980; active means hit-call score of the fitted dose curve at least 0.9, where 1 is the maximum); details: HepG2 Attagene TRANS reporter, LXRa transactivation
Method in brief: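 In this multiplexed TRANS system, compounds act on HepG2 cells carrying GAL4-UAS reporter units and a receptor-GAL4 fusion for 24 h. Induced reporter RNA is amplified, fluorescently labelled and sized by capillary electrophoresis, with DMSO as baseline.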

[3] = ATG_M_32_TRANS: Attagene TRANS-FACTORIAL HepG2 Assay for M32 Transcription Factor (Internal Marker) (AID 2282984; active means hit-call score of the fitted dose curve at least 0.9, where 1 is the maximum); details: HepG2 Attagene TRANS M32 internal marker reporter
Method in brief: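 HepG2 cells transiently transfected with multiple GAL4-UAS reporter transcription units, dosed for 24 hours; reporter mRNA quantified by RT-PCR, 6-FAM primer extension, HpaI digestion and capillary electrophoresis. Gain-of-signal fitted versus DMSO baseline; internal background-control marker.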

[4] = molecular target: Transcriptional activator Myb (Homo sapiens) (UniProt P10242); assay: ATG_Myb_CIS: Attagene CIS-FACTORIAL HepG2 Assay for human Myeloblastosis (Myb) Proto-Oncogene Transcription Factor (AID 2282986); details: HepG2 Attagene CIS-FACTORIAL Myb reporter transcription; actives raise or lower the signal
Method in brief: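 Reporter transcript levels, quantified by fluorescent RT-PCR and capillary electrophoresis, serve as the read-out. Transfected HepG2 cells carrying cis-promoter reporter units are dosed for 24 hours, and curves are fitted bidirectionally against DMSO controls.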

[5] = ATG_NFI_CIS: Attagene CIS-FACTORIAL HepG2 Assay for human Nuclear Factor I (NFI) (AID 2282989); details: HepG2 cis-regulatory reporter, NFI response element transcription; actives raise or lower the signal
Method in brief: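 Reporter transcription driven by endogenous transcription factors in HepG2 cells; 24 h treatment. Quantitation by labelled RT-PCR fragments on capillary electrophoresis, gain- or loss-of-signal relative to DMSO.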

[6] = ATG_NF_kB_CIS: Attagene CIS-FACTORIAL HepG2 Assay for human Nuclear Factor Kappa B (NF-kB) (AID 2282991); details: HepG2 Attagene cis-factorial NF-kB reporter mRNA; actives raise or lower the signal
Method in brief: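 Transient MRTU transfection of human HepG2 liver cells → 24 h chemical exposure → total RNA, oligo(dT) RT → PCR, 6-FAM primer extension, HpaI digest 2 h 37 C → CE fragment analysis. Bidirectional fitting, DMSO negative control.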

[7] = ATG_NRF2_ARE_CIS: Attagene CIS-FACTORIAL HepG2 Assay for human Nuclear Factor Erythroid 2 Related Factor 2 (NFR2) response to Antioxidant Response Elements (ARE) (AID 2282992); details: HepG2 Attagene ARE/NRF2 reporter, transcription factor activity; actives raise or lower the signal;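 on AC50: reporter mRNA level measured by RT-PCR and capillary electrophoresis fluorescence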
Method in brief: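 Multiplexed reporter mRNA profiling in HepG2 after a 24 h chemical exposure. Curves fitted in both directions relative to DMSO negative control.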

[8] = ATG_Oct_MLP_CIS: Attagene CIS-FACTORIAL HepG2 Assay for human Octamer-Binding Transcription Factor (Oct) (AID 2282993); details: HepG2 Attagene cis-factorial Oct reporter, mRNA; actives raise or lower the signal
Method in brief: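 Transfected HepG2 cells, 24 h treatment. Reporter mRNA quantified by RT-PCR–capillary electrophoresis; bidirectional fitting against DMSO.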

[9] = molecular target: Cellular tumor antigen p53 (Homo sapiens) (UniProt P04637); assay: ATG_p53_CIS: Attagene CIS-FACTORIAL HepG2 Assay for human p53 Transcription Factor (AID 2282994); details: HepG2 p53 cis-element reporter, Attagene mRNA; actives raise or lower the signal
Method in brief: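 Multiplexed reporter mRNA assay in human HepG2 liver cells; cis-regulated units report endogenous factor activity. Values come from bidirectional curve fitting against DMSO negative control after 24 h treatment.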

[10] = BSK_3C_uPAR: BioMAP Diversity Plus: 3C Assay for Urokinase-type plasminogen activator receptor (uPAR) Biomarker Activity (AID 2282998); details: BioMAP 3C HUVEC, uPAR biomarker ELISA; actives raise or lower the signal
Method in brief: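 Readout: ELISA for surface uPAR. System: human umbilical vein endothelial primary cells, 24 h after chemical exposure. Analysis: bidirectional fit, DMSO baseline.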

[11] = BSK_3C_VCAM1: BioMAP Diversity Plus: 3C Assay for Vascular cell adhesion molecule 1 (VCAM1) Biomarker Activity (AID 2282999); details: BioMAP 3C HUVEC, VCAM1 ELISA, cytokine-stimulated; actives raise or lower the signal
Method in brief: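 Human umbilical vein endothelial cells were dosed with compound for 24 h, after which cell-surface VCAM-1 was quantified by ELISA. Bidirectional curve fitting used DMSO as negative control and activity baseline.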

[12] = BSK_4H_Eotaxin3: BioMAP Diversity Plus: 4H Assay for Eotaxin 3 Biomarker Activity (AID 2283000); details: primary human endothelial cells (HUVEC); actives raise or lower the signal
Method in brief: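 ELISA quantitation of CCL26 (Eotaxin-3) protein from chemically dosed human vascular endothelial cells at 24 h; increases and decreases both scored relative to DMSO-treated baseline.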

[13] = molecular target: Oxysterols receptor LXR-beta (Homo sapiens) (UniProt P55055); assay: ATG_LXRb_TRANS: Attagene TRANS-FACTORIAL HepG2 Assay for human Liver X Receptor beta (LXRb) (AID 2282981; active means hit-call score of the fitted dose curve at least 0.9, where 1 is the maximum); details: HepG2 Attagene TRANS GAL4-LXRb reporter, mRNA
Method in brief: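 HepG2 cells transiently transfected with multiple reporter transcription units carrying chimeric NR-Gal4 proteins acting on GAL4-UAS reporters; compound exposure 24 h. Reporter mRNA quantified by RT-PCR, 6-FAM labelling, HpaI digestion and capillary electrophoresis; gain of signal versus DMSO.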

[14] = molecular target: Nuclear receptor subfamily 4 group A member 2 (Homo sapiens) (UniProt P43354); assay: ATG_NURR1_TRANS: Attagene TRANS-FACTORIAL HepG2 Assay for human Nuclear Receptor Related Protein 1 (NURR1) (AID 2282985; active means hit-call score of the fitted dose curve at least 0.9, where 1 is the maximum); details: HepG2 Attagene TRANS reporter, mRNA readout
Method in brief: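 HepG2 cells transiently transfected with GAL4-UAS reporter units and chimeric NR-Gal4 constructs; chemical exposure 24 h. Reporter mRNA quantified by RT-PCR, fluorescent labelling and capillary electrophoresis; gain of signal fitted relative to DMSO baseline.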

[15] = molecular target: Myc proto-oncogene protein (Homo sapiens) (UniProt P01106); assay: ATG_Myc_CIS: Attagene CIS-FACTORIAL HepG2 Assay for human Myelocytomatosis (Myc) Proto-Oncogene Transcription Factor (AID 2282990); details: HepG2, Attagene cis-reporter transcription factor activity; actives raise or lower the signal
Method in brief: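 DMSO-normalised, bidirectionally fitted reporter mRNA signal. HepG2 cells transfected with cis reporter constructs, treated 24 h; transcripts detected by RT-PCR, 6-FAM primer extension and CE.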

[16] = molecular target: Hepatocyte nuclear factor 4-alpha (Homo sapiens) (UniProt P41235); assay: ATG_HNF4a_TRANS: Attagene TRANS-FACTORIAL HepG2 Assay for human Hepatocyte Nuclear Factor 4 alpha (HNF4a) (AID 2282982; active means hit-call score of the fitted dose curve at least 0.9, where 1 is the maximum); details: HepG2 HNF4a transactivation reporter, mRNA readout
Method in brief: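 HepG2 cells transiently transfected with multiplexed GAL4-UAS reporter units responsive to chimeric NR-GAL4 proteins; compound exposure 24 h. Reporter mRNA quantified by RT-PCR, 6-FAM labelling, HpaI digestion and capillary electrophoresis; gain of signal versus DMSO baseline.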

[17] = ATG_M_06_TRANS: Attagene TRANS-FACTORIAL HepG2 Assay for M06 Transcription Factor (Internal Marker) (AID 2282983; active means hit-call score of the fitted dose curve at least 0.9, where 1 is the maximum); details: HepG2 Attagene TRANS M06 internal marker reporter
Method in brief: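 Internal-marker background readout from a multiplexed TRANS reporter system in HepG2; 24 h dosing; mRNA induction quantified by RT-PCR plus capillary electrophoresis fluorescence; DMSO as negative control and baseline.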

[18] = molecular target: Glucocorticoid receptor (Homo sapiens) (UniProt P04150); assay: ATG_GR_TRANS: Attagene TRANS-FACTORIAL HepG2 Assay for human Glucocorticoid Receptor (GR) (AID 2282978; active means hit-call score of the fitted dose curve at least 0.9, where 1 is the maximum;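 further: activators score as hits since higher reporter transcript over DMSO is fitted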); details: HepG2 Attagene TRANS GR reporter, mRNA transcription
Method in brief: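 Fluorescent capillary-electrophoresis quantitation of reporter mRNA is the readout, taken 24 h after dosing human HepG2 cells carrying transiently transfected GAL4-UAS reporter units activated by chimeric NR-GAL4 fusions; activity scored as induction over DMSO.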

[19] = molecular target: Nuclear respiratory factor 1 (Homo sapiens) (UniProt Q16656); assay: ATG_NRF1_CIS: Attagene CIS-FACTORIAL HepG2 Assay for human Nuclear Respiratory Factor 1 (NRF1) Orphan Gene (AID 2282987); details: HepG2 NRF1 cis-element reporter, Attagene multiplex; actives raise or lower the signal
Method in brief: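 Multiplexed cis-reporter assay, HepG2 cells, 24 h treatment. Total RNA → oligo(dT) RT → PCR with reporter-specific primers → 6-FAM primer extension → HpaI cut → CE. Bidirectional fit vs DMSO.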

[20] = BSK_3C_TissueFactor: BioMAP Diversity Plus: 3C Assay for Tissue Factor Biomarker Activity (AID 2282997); details: BioMAP 3C HUVEC, tissue factor biomarker readout; actives raise or lower the signal
Method in brief: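 Endothelial monolayers (human umbilical vein, primary) are dosed, incubated 24 h, and assayed for Tissue Factor by ELISA; DMSO serves as negative control for bidirectional fitting.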

Measured: AC50

Chain of Transcriptional activator Myb (Homo sapiens) (P10242 whole entry, looked up): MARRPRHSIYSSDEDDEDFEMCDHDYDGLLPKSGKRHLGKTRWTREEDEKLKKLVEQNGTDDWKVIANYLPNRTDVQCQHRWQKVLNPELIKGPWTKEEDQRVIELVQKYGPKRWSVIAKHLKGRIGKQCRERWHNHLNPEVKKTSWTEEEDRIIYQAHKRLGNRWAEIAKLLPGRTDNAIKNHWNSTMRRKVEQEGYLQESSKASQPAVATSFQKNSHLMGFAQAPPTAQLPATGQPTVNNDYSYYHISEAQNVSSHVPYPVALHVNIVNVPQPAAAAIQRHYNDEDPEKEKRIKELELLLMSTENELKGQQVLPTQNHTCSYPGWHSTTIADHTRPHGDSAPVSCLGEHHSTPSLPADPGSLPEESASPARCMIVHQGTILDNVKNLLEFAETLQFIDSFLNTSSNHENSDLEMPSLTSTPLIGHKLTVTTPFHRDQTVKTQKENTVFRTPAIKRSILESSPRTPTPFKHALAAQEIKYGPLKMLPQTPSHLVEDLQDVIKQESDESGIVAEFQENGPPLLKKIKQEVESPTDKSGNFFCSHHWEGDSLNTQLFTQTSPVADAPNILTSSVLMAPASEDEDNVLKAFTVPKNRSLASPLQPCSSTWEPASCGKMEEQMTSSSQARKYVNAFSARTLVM
Chain of Myc proto-oncogene protein (Homo sapiens) (P01106 whole entry, looked up): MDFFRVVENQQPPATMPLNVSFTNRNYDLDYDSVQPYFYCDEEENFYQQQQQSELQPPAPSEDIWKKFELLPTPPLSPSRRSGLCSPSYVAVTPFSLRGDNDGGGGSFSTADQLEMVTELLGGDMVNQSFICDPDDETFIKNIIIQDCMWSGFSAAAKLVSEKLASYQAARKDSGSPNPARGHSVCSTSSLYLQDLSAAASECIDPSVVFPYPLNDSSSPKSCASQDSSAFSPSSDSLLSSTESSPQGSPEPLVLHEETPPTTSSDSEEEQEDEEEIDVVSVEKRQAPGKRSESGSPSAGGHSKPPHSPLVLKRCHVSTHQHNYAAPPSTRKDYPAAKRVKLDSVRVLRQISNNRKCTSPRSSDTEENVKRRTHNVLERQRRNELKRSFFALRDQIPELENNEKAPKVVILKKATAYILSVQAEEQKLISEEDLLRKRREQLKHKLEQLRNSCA
Chain of Bile acid receptor (Homo sapiens) (Q96RI1 whole entry, looked up, the tested form may be a part): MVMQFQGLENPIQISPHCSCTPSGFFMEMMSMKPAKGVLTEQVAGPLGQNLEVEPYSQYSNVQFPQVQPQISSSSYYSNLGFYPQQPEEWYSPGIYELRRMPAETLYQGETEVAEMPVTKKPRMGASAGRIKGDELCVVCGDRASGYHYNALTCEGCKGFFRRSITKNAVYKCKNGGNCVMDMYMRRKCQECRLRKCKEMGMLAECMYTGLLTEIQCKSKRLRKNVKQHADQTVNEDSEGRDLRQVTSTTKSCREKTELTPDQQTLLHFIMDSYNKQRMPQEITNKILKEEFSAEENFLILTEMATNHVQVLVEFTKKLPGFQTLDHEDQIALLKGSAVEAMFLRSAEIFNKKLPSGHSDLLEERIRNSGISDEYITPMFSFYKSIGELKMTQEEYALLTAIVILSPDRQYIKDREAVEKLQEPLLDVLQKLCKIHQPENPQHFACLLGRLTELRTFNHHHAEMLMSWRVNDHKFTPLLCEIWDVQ
Chain of Nuclear respiratory factor 1 (Homo sapiens) (Q16656 whole entry, looked up): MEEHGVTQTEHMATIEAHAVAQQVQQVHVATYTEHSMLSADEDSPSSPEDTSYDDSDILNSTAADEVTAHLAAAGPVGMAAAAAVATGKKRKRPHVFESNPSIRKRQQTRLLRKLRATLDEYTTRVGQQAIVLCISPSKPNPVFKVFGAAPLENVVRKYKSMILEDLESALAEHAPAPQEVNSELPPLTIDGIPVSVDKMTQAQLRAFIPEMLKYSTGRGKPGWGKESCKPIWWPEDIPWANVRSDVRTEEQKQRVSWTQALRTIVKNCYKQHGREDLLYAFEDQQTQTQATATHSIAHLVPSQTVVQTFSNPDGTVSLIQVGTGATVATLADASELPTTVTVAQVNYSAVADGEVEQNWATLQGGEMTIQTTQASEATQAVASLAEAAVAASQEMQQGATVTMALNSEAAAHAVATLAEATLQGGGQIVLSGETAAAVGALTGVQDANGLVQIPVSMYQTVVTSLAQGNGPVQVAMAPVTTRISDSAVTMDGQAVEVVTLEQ
Chain of Nuclear receptor subfamily 4 group A member 2 (Homo sapiens) (P43354 whole entry, looked up, the tested form may be a part): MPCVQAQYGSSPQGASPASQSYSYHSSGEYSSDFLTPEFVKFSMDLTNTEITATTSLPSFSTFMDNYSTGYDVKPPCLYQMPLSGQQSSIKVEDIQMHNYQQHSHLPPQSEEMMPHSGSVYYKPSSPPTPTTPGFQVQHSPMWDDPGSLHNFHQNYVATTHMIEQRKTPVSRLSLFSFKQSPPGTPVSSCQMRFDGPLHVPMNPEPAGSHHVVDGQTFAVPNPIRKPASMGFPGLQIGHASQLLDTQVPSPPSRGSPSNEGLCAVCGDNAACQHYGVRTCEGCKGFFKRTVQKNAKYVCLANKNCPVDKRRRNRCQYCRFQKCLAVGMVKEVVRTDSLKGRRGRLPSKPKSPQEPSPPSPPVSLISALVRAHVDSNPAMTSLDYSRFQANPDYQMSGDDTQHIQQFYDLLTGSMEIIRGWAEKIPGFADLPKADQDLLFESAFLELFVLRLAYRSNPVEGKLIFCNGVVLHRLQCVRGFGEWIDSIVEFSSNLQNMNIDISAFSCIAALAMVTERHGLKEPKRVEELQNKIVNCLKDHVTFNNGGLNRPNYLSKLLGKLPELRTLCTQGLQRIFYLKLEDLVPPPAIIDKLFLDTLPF
Chain of Oxysterols receptor LXR-alpha (Homo sapiens) (Q13133 whole entry, looked up, the tested form may be a part): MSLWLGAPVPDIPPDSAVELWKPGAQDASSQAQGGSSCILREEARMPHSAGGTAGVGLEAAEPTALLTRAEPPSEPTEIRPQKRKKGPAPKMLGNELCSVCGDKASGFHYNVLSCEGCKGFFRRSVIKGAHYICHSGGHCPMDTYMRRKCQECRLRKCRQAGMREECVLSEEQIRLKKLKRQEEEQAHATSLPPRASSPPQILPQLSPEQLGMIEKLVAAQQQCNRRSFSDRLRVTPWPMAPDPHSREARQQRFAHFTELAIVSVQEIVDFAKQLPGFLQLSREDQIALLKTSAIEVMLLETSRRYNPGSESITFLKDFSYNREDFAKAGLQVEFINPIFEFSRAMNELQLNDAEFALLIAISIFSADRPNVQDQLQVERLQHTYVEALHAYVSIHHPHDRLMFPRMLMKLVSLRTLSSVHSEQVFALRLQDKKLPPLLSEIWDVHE
Chain of Cellular tumor antigen p53 (Homo sapiens) (P04637 whole entry, looked up): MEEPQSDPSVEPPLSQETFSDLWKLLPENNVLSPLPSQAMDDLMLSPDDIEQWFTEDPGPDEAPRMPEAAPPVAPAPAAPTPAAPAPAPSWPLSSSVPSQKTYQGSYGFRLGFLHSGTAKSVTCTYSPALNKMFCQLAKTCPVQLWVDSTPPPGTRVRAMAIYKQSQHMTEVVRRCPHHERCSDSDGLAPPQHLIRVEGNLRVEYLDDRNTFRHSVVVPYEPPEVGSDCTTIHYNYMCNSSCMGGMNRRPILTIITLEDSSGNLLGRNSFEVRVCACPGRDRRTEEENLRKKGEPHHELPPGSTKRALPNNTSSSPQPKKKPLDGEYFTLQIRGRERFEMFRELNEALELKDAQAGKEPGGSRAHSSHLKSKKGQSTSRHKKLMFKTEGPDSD
Chain of Hepatocyte nuclear factor 4-alpha (Homo sapiens) (P41235 whole entry, looked up, the tested form may be a part): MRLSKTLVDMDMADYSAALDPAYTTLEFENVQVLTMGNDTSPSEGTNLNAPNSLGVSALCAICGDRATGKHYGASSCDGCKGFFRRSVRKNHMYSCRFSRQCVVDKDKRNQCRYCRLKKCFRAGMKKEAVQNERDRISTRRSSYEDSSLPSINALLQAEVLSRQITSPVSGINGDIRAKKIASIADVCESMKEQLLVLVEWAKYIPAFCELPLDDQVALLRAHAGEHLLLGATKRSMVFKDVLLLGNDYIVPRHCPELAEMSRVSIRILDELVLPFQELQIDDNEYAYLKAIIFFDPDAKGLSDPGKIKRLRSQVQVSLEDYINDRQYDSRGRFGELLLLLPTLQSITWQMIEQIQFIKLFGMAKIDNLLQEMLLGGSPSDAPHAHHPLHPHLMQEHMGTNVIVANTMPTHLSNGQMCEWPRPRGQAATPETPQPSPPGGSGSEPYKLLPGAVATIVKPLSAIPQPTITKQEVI
Chain of Glucocorticoid receptor (Homo sapiens) (P04150 whole entry, looked up, the tested form may be a part): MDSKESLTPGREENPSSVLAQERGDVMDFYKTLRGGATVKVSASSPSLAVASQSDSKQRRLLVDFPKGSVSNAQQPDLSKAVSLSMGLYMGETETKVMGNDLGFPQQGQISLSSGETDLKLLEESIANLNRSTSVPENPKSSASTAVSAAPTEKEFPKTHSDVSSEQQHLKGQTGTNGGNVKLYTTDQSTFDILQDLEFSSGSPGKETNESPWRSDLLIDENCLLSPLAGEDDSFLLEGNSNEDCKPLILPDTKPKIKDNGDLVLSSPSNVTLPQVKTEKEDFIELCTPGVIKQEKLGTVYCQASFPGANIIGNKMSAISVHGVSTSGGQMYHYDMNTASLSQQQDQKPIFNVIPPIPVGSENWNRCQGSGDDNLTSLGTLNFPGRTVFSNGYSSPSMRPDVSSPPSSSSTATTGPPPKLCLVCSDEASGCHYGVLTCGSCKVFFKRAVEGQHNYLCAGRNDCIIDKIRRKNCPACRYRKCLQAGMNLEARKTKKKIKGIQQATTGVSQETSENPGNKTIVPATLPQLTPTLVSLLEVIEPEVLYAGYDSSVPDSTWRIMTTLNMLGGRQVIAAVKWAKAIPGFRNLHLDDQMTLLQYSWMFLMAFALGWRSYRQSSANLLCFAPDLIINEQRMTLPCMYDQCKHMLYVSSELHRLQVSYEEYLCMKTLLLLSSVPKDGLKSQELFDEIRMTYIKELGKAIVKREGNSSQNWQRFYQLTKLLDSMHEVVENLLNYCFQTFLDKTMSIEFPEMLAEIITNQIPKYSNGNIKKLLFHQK

O=C=NCCCCCCN=C=O
not listed: [13] | [14] | [15] | [16] | [17] | [18] | [19] | [20]
inactive: all other assays above

Cc1ccc(C(C)C)cc1
not listed: [1] | [3] | [6] | [16] | [17] | [18] | [19] | [20]
inactive: all other assays above

CCCCCc1ccc(N)cc1
active: [6] 20.2 µM | [9] 6.21 µM and 6.72 µM | [12] 14 µM
inactive: [2] | [16] | [17] | [3] | [14] | [4] | [5] | [15] | [6] | [8] | [9] | [10] | [11]

CCN(Cc1cccc(S(=O)(=O)O)c1)c1ccc(C(=C2C=CC(=[N+](CC)Cc3cccc(S(=O)(=O)O)c3)C=C2)c2ccccc2S(=O)(=O)[O-])cc1
not listed: [2] | [3] | [13] | [17] | [18] | [19] | [20]
inactive: all other assays above

CC(C)(C)c1cc(/C=C2\SC(N)=NC2=O)cc(C(C)(C)C)c1O
active: [5] 18.4 µM | [7] 11.6 µM | [8] 16.2 µM | [9] 11 µM | [10] 31.6 µM | [11] 29.4 µM | [12] 30.4 µM
not listed: [1] | [2] | [13] | [16] | [20]
inactive: all other assays above

Clc1cc(Cl)c2c(c1)N=C1CCCCCN1C2
active: [6] 72.4 µM | [7] 20.8 µM | [9] 50 µM
inactive: [18] | [4] | [19] | [5] | [8] | [20] | [10] | [11] | [12]

Cc1ncc(CO)c(CO)c1O
not listed: [3] | [6] | [13] | [15] | [16] | [17] | [18] | [20]
inactive: all other assays above
